Reference: PubChem BioAssay AID602141 (Sanford-Burnham Center for Chemical Genomics, 2011)
In all, about 360,000 compounds went through this assay and about 1,300 (0.36%) were called active. For the sample, actives were picked, then their nearest neighbours and some compounds at random. A number with no mark means an inactive call.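 The calls were made as follows: active = corrected activity change at or below -50% at 5 µM; inactive = the rest.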

Assay: KKLEB cell viability reduction – uHTS, fluorescence assay plates, cytotoxicity control for CF NF-kB inhibitor project, primary screen (AID 602141)
Details: KKLEB CF airway cells viability, ATPlite luminescence, overnight, at 5 µM, active compounds read low

Compound	activity change (cytotoxicity)
CCCCCCCCCCCCn1ccc(=N)cc1	-61.1% (active)
COC(=O)C1=C(c2ccc(Cl)c(C(F)(F)F)c2)C[C@@H]2CC[C@H]1N2C(=O)NC(C)C	-0.4% [cells stimulated with P. aeruginosa culture filtrate]
COCCNC(=O)CN1C2CCC1CC(O)(c1cccnc1)C2 (stereo not given)	1.5%
O=c1[nH]c2ccccc2n1C1CCN(C(c2ccnc3ccccc23)c2nnnn2Cc2ccccc2)CC1 (stereo not given)	-13.5% [cells stimulated with P. aeruginosa culture filtrate]
CC(=O)NCC1=C(c2ccc3ccccc3c2)C[C@@H]2CC[C@H]1N2Cc1ccco1	-7.6%
CSCCC(c1nnnn1C(C)(C)C)N1CCC(n2c(=O)[nH]c3ccccc32)CC1 (stereo not given)	-1.4% [cells stimulated with P. aeruginosa culture filtrate]
CC(Cc1ccccc1)NCCC(c1ccccc1)c1ccccc1 (stereo not given)	-16.7%
COC1C(O)C(C)OC(OC2CCC3(C=O)C(CCC4C3CCC3(C)C(C5=CC(=O)OC5)CCC43O)C2)C1O (stereo not given)	-58.4% [cells stimulated with P. aeruginosa culture filtrate] (active)
O=c1[nH]c(CN2CC=C(c3ccccc3)CC2)nc2scc(-c3cccs3)c12	0.9%
Cc1c(Oc2cc(NN3CCCCC3)c([N+](=O)[O-])cc2[N+](=O)[O-])cccc1[N+](=O)[O-]	-5.7%
c1cncc(CNCCc2c[nH]c3ccccc23)c1	7.7%
Cc1nn(Cc2ccccc2Cl)c(Cl)c1C(=O)OC(C(=O)NC(N)=O)C(C)C (stereo not given)	-1.6%
C[C@@]1([C@@H](NP(=O)(c2ccccc2)c2ccccc2)c2ccccc2)C[C@H]1CCO	15%
CC1=C(C(=O)Nc2ccccc2)S(=O)(=O)CCO1	-6%
CC12CCC(O)CC1CCC1C2CCC2(C)C(C(=O)CC(O)C(F)(F)F)CCC12 (stereo not given)	3.6% [cells stimulated with P. aeruginosa culture filtrate]
Cc1ccc(CN2CCCC(C(=O)c3ccc4c(c3)OCO4)C2)cc1C (stereo not given)	-12.8%
C[C@]12CC[C@H](O)C[C@H]1CC[C@@H]1C2CC[C@]2(C)[C@@H](C3=CC(=O)OC3)[C@@H](O)C[C@]12O (stereo not given in full)	-53.3% [cells stimulated with P. aeruginosa culture filtrate] (active)
CCc1cccc2c(C#N)cn(CC(=O)N3CCOCC3)c12	3.2%
CCOc1cccc(=NC2CCCCC2)c2c(C)[nH]c(C)c12	4.1%
CC(=O)OC1C2(CC3N4C(=O)C5(CO)SSC4(CC31O)C(=O)N5C)OC(C)C(C)(C)C2=O (stereo not given)	-95% [cells stimulated with P. aeruginosa culture filtrate] (active)
Cc1ccc2c(c1)C1CN(C)CCC1N2C(=O)Cn1nnc(-c2ccccc2F)n1 (stereo not given)	2%
Cc1ccc(C(C)C)c(OCC(=O)N2CCN(CC(=O)N3CCOCC3)CC2)c1	-1.3% [cells stimulated with P. aeruginosa culture filtrate]
CCc1nc2ccccc2c(=O)n1-c1cccc(OC)c1	-1.5%
CC1([N+](=O)[O-])COP(=O)(Nc2ccc(F)cc2)OC1 (stereo not given)	8.2% [cells stimulated with P. aeruginosa culture filtrate]
c1ccc(C2NCc3ccccc3-n3cccc32)cc1 (stereo not given)	-7.9%
CC1=C(C(=O)Nc2ccccc2)SCCO1	-58.9% (active)
COc1ccc(NC(=O)c2cn(CCC#N)nc2-c2ccc([N+](=O)[O-])cc2)cc1	-13.1%
O=C(CSC1c2ccccc2-c2ccccc21)N/N=C/c1ccccc1	11.7%
CCC(C)n1c(O)c(/C=N/Nc2nc3c(c(=O)n(C)c(=O)n3C)n2C)c(=O)[nH]c1=S (stereo not given)	-14.1%
O=c1[nH]c2ccccc2n1C1CCN(C(c2ccccc2)c2nnnn2Cc2ccccc2)CC1 (stereo not given)	-106% [cells stimulated with P. aeruginosa culture filtrate] (active)
